# Article PMC6212790, “How bacterial xenogeneic silencer rok distinguishes foreign from self DNA in its resident genome”
# Whole data set: some 33,000 sequences, median “e-score” near -0.037, cut for the highest 2% near 0.34. The list comes from a sample in which the highest values are over-represented; it also holds similar and randomly drawn sequences.
# Target: T1, GST-Rok (full length) (Bacillus subtilis subsp. subtilis str. …, UniProt O34857 1-191)
# T1 sequence: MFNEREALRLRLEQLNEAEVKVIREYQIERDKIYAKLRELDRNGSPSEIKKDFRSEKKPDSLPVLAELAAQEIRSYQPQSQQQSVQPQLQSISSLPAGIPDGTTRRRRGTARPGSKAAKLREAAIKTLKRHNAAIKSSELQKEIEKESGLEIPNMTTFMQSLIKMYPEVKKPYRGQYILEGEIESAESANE
# Experiment: protein binding microarray; Rok is a gene silencer of Bacillus subtilis; high values mean tight binding
# Settings: protein: recombinant; tags: GST (pTH5325, pDEST15-Magic modified); dsDNA, one strand shown
# Summary of the method: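 Each has a 25-mer constant primer and a 35-mer variable part from a de Bruijn sequence of order 10, covering every non-palindromic 8-mer at least 32 times (palindromic 16). Preference for each 8-mer is given as a rank-based, unitless enrichment score (E-score). Its range runs from 0.5 (most favored) to −0.5 (most disfavored).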
row,Sequence,binding signal [E-score]
1,ATATAGAT,0.416
2,AAATAGTT,0.4
3,ACTCTACC,-0.0638
4,GAACTCGC,-0.0505
5,CTCATAAG,-0.129
6,CAACTACG,0.12
7,GGTAGTCA,0.125
8,AACTAGAC,0.103
9,TATAGTCA,0.159
10,CTCTAGCA,-0.115
11,ACCCTGTC,-0.0851
12,AGATAGTG,0.199
13,AATCGATA,0.281
14,CCTACCAC,0.224
15,AGCACTAA,-0.126
16,TACGTATA,0.35
17,AAATATTC,0.251
18,AAATATCT,0.355
19,AACCTATA,0.239
20,CAAAACTG,-0.0906
21,AACATCAA,0.0614
22,CGCCAGTA,-0.111
23,CATGGTAG,0.168
24,AATAGTAG,0.469
25,GATATAGC,0.0453
26,GAATCTAC,0.425

row,Sequence,binding signal [E-score]
1,ATTGTATA,0.32
2,CGAACTGC,-0.11
3,ATAGCTAG,0.273
4,CACCTAAC,0.06
5,CAAGTACA,0.165
6,AAATAGAA,0.368
7,AATTGTAG,0.28
8,AATACATA,0.373
9,AATTTATG,0.283
10,ACTAGTCG,0.292
11,AATACTAC,0.419
12,GAGTACCA,-0.0678
13,ATATACTG,0.391
14,GGTAATAA,0.313
15,ACTTACTA,0.306
16,GTATTCAA,0.0317
17,ACGAAACC,-0.0947
18,GATAGTTA,0.391
19,CGTTTGTA,0.138
20,CTCTAGAC,-0.099
21,CACCGGTA,0.056
22,TATAGAAA,0.363
23,AACCTCAT,-0.155
24,CGTTTGAA,-0.00324
25,AAATTATA,0.413
26,ATCTATAG,0.313

row,Sequence,binding signal [E-score]
1,ATGAATCC,0.0418
2,GAATTTAC,0.268
3,ACGCAAAC,0.106
4,AGCAAGCG,-0.0451
5,ATTTATGG,0.218
6,CTACCATC,0.396
7,ACTATAAC,0.214
8,CATTGAAA,-0.0384
9,TAGTATAA,0.404
10,ACATGCCA,0.0568
11,CCTTCACA,0.0629
12,GGTAGATA,0.451
13,ATAATTAT,0.268
14,TATGTCGA,0.132
15,GGAAACAA,0.207
16,ACCAGTAT,0.255
17,ATATATTC,0.34
18,CCAGTTTC,-0.0817
19,GAAGTAAA,0.237
20,ACTAGACC,-0.00464
21,GTATATAA,0.278
22,ACTAATTC,0.359
23,CGAGGCCA,-0.199
24,GATGGACC,-0.171
25,AATATAGA,0.365
26,ATGTATAG,0.244

row,Sequence,binding signal [E-score]
1,ATTATACA,0.363
2,ACTGCCAC,-0.0928
3,AATAAATG,0.295
4,GCACTTAC,-0.0436
5,CACGCTTA,-0.0251
6,ACGGTACG,-0.0886
7,CATCATTA,0.0295
8,CGAATCTC,-0.0708
9,ATTGTTCA,0.126
10,ACGTTAAG,-0.0138
11,AAATATCA,0.271
12,AGTAGGTG,0.174
13,ATGGGCTA,0.0395
14,GTGTACAA,0.167
15,CACAAGTA,0.183
16,CAATCTAA,0.172
17,CATAAATA,0.195
18,GAATAGAA,0.101
19,GATGGAGA,-0.0862
20,TATAGATA,0.384
21,CATTCTAC,0.407
22,TATAATAA,0.33
23,GTAGTTAA,0.431
24,CGAGTTAG,0.0866
25,AGTATTAC,0.26
26,CAATTTAC,0.288

row,Sequence,binding signal [E-score]
1,AATCTAGC,0.2
2,TCTCTGCA,0.0197
3,ACGTATAA,0.244
4,AGTTAAGC,-0.0477
5,GTGGTAGA,0.435
6,AACCTAAA,0.102
7,CGTAGCTC,0.0159
8,AGGTAGAG,0.122
9,AGTAGGTA,0.404
10,AGTTATGG,0.209
11,ACTAGTAA,0.382
12,ATATATTA,0.467
13,TCTAGAAA,0.222
14,CGATACTA,0.328
15,CGCTAGTA,0.31
16,CATATGCA,0.117
17,GTTATCTA,0.285
18,CAATAGTA,0.341
19,CACTCTCA,-0.109
20,ATACCATA,0.286
21,ACGAACCA,0.000876
22,AAATGTAT,0.281
23,AAGTCGCC,-0.0852
24,ATCTACCG,0.409
25,AGGATTTA,0.0716
26,CTGATAAG,0.0753

row,Sequence,binding signal [E-score]
1,GTGGCAAC,-0.17
2,CAGTAGTC,-0.166
3,CCGGTAGA,0.229
4,ACTAGAAG,0.215
5,AAATATTA,0.305
6,AACTATTC,0.315
7,AGGTTCAT,-0.0409
8,CGCGCATA,0.139
9,ATTCGAAT,0.342
10,GATATAGA,0.228
11,CATATGTA,0.338
12,CAATGGAG,-0.17
13,GAGTAGAA,0.202
14,AGTATATC,0.221
15,CATATGGA,-0.0847
16,ATATAGGG,-0.0461
17,ATATACAA,0.389
18,AAGTGGAG,-0.191
19,AGTTCCAT,0.0525
20,AGTCCCAT,-0.144
21,AGCCATAT,0.162
22,ATTGATCA,0.101
23,AATATAGG,0.23
24,TTTATAAA,0.367
25,CCCGATAC,0.00567
26,CTATACCA,0.258

row,Sequence,binding signal [E-score]
1,CTGGAAAG,-0.166
2,CGGACTCA,-0.0715
3,ATTACCTA,0.382
4,ATAACAAT,0.266
5,GCGGTAGA,0.337
6,GAATATAC,0.306
7,GAAGAAGA,-0.113
8,CTCTAACC,-0.055
9,TCGAGAAA,0.135
10,CATGCCGA,0.0242
11,CAAATGTA,0.289
12,GATGTAGA,0.209
13,AAGTCAAT,0.226
14,TTGTACAA,0.387
15,CATAGTAG,0.0836
16,TGGTAGAA,0.468
17,GTACAACA,0.0355
18,AGGCGTGC,-0.13
19,TACAAACA,0.369
20,ACGTGCTA,0.0361
21,CTATTGTC,-0.0651
